# A selection: hits, their analogues and other compounds. The true share with any hit is near 11%.
# HTT ATP protect: qHTS Multiplex Assay to Identify Dual Action Probes in a Cell Model of Huntington: Cytoprotection (ATP). PC12 HTT-Q103 induced, cytoprotection, ATP luminescence, 40 h. hit rate 0.14% among 230,000. Potency, µM (series often up to 56.4 µM), hits mostly activators; also: nearly all actives have a fitted effect of over 45% in size
#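 Readout: ATPlite luminescence (ATP level). Model: stable PC12, inducible Htt exon1 Q103-GFP. Inducer: tebufenozide, 100 nM final. Compounds: dose series. No G418 in medium.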
# GoLoco inh red: qHTS Assay for Inhibitors of RGS12 GoLoco Motif Activity (Red Fluorophore) | Guanine nucleotide-binding protein G(i) subunit alpha-1 (Homo sapiens), P63096 | Gai1:RGS12 GoLoco peptide FP, rhodamine, 10 min | Potency, µM (top dose mostly 61.6 µM), most hits filed as inhibitors | hit rate 0.44% among 230,000; active = well fitted inhibition curve with a large enough effect, not every such curve was filed as active; inactive = no such curve, though single readings can be large or run the other way; also: nearly all actives have a fitted effect of over 30% in size
# PNC assembly inh: High Content Assay for Compounds that inhibit the Assembly of the Perinucleolar Compartment; PC3M PTB-GFP, PNC prevalence imaging, 16 h; stronger effect = lower value; hit rate 3.1% among 140,000; activity change (PNC), negative = inhibition, % at 10 µM; AID 2417, 2010;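 active = readout at or below -70, meaning at least 70% loss of cells showing the perinucleolar compartment, a nuclear body marking cancer cells; inconclusive = readout between -30 and a set limit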
#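 Read-out is percentage of cells bearing a perinucleolar compartment, from automated 20x imaging of fixed, Hoechst-stained PC3M PTB-GFP cells. Cells were seeded 4 h, then exposed 16 h to compound (23 nl of library stock) in duplicate plates.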
# HttQ103 aggreg: qHTS Multiplex Assay to Identify Dual Action Probes in a Cell Model of Huntington: Aggregate Formation (GFP). hit rate 1.1% among 220,000. Potency, µM (top dose mostly 46.1 µM), most hits filed as inhibitors. PC12 HttQ103-GFP aggregates, Acumen cytometry, 40 h; also: nearly all actives have a fitted effect of over 60% in size
#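 Inducible Q103 Huntingtin exon 1–GFP PC12 line, 1500 cells/well in phenol red free DMEM with 5% equine and 5% calf serum. Tebufenozide 100 nM induced expression; compounds titrated; aggregates quantified by cytometry.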
# ALDH1A1 block: qHTS Assay for Inhibitors of Aldehyde Dehydrogenase 1 (ALDH1A1); Aldehyde dehydrogenase 1A1 (Homo sapiens), P00352; Purified ALDH1A1, NADH fluorescence, propionaldehyde substrate; Potency, µM (top dose mostly 75.3 µM), actives largely listed as inhibitors; hit rate 7.3% among 220,000; active = well fitted inhibition curve with a large enough effect, not every such curve was filed as active; inconclusive = small, poorly fitted or top-dose-only effect, or another doubt; inactive = no such curve, though single readings can be large or run the other way
# Target sequence (P00352 whole entry, looked up): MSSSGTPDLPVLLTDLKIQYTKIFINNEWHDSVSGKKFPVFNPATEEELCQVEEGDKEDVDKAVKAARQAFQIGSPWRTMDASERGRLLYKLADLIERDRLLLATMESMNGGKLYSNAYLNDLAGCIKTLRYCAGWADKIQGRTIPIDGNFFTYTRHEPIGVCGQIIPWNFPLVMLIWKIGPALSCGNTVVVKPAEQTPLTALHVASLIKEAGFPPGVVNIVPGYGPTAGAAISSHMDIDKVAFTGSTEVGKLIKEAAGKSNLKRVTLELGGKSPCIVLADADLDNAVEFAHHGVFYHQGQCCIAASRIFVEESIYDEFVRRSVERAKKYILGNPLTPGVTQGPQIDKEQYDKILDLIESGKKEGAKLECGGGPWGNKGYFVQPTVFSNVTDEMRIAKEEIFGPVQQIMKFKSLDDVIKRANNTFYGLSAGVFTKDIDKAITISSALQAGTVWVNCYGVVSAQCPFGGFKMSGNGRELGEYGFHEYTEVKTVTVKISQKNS
# HPGD inh: qHTS Assay for Inhibitors of HPGD (15-Hydroxyprostaglandin Dehydrogenase). 15-hydroxyprostaglandin dehydrogenase [NAD(+)] (Homo sapiens), P15428. purified HPGD, NADH fluorescence kinetic, PGE2 substrate. hit rate 4.3% among 150,000. Potency, µM, most hits filed as inhibitors; active = well fitted inhibition curve with a large enough effect, not every such curve was filed as active; inconclusive = small, poorly fitted or top-dose-only effect, or another doubt; inactive = no such curve, though single readings can be large or run the other way
# Target sequence (P15428 whole entry, looked up): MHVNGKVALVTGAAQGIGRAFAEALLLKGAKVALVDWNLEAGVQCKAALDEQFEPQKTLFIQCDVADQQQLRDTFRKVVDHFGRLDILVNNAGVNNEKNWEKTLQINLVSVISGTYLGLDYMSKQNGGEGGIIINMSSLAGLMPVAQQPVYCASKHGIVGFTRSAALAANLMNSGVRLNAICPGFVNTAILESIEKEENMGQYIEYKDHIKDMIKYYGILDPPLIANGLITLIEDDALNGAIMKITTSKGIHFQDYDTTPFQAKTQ
#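 20 nM HPGD preincubated 15 min at room temperature with compound in 50 mM Tris-HCl pH 8, 0.01% Tween 20. Started with 1 mM NAD+ and 30 uM prostaglandin E2; NADH fluorescence (360/450 nm) read 5 times over 30-s intervals, last minus first.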
# A number is an active result; n = inactive; u = inconclusive; x = no result given; ! = repeats disagree; [ ] = another dose, or the depositor's remark. Unless noted, calls follow the shape of the dose curve; as a rule, active = well fitted curve in the direction sought with a large enough effect; inconclusive = small, poorly fitted or top-dose-only effect, or another doubt; inactive = no such curve, though single readings can be large; an effect the other way counts as inactive or inconclusive.
SMILES,HTT ATP protect,GoLoco inh red,PNC assembly inh,HttQ103 aggreg,ALDH1A1 block,HPGD inh
COc1ccc(-c2nc3ccccc3n2Cc2ccc(C)cc2)cc1,n,n,-82.1,u,n,n
Cc1[nH]c2ccccc2c1C(C[N+](=O)[O-])c1ccco1 (configuration not stated),n,n,x,n,u,x
O=C(C1CCC1)N1CCc2cc(S(=O)(=O)NC3CCCc4ccccc43)ccc21 (configuration not stated),n,n,n,n,n,u
CN(C(=O)CSc1nc2cc(Cl)ccc2c(=O)n1Cc1ccco1)C1CCS(=O)(=O)C1 (configuration not stated),n,n,x,n,u,x
S=C(NCc1cccs1)Nc1cc(Cl)cc(Cl)c1,n[10 µM],n,x,n[9.22 µM],u,x
Cc1ccc(-c2nnc(SCC(=O)N3CCCc4ccccc43)n2N)cc1,n,n,u,n,12.6µM,n
O=C1CSC(=S)N1/N=C/c1cccnc1,x,n,x,0.891µM,x,x
COC(=O)c1ccc(CS(=O)(=O)c2ccccc2C)o1,n,n,n,u,2.24µM,n
CCOc1ccc(C(=O)NC(=S)Nc2ccc(N3CCCCC3)cc2)cc1[N+](=O)[O-],n[10 µM],n,n,n,11µM,32µM
Cn1c(=O)c2c(nc(CN3CCN(CCO)CC3)n2Cc2cccc3ccccc23)n(C)c1=O,n[0.074 µM],n,n,n,4.5µM,n
O=C(c1csnn1)N1CCC[C@@]2(CCN(Cc3cc(C(F)(F)F)cc(C(F)(F)F)c3)C2)C1,n,n,x,x,u,n
Cc1ccc(F)cc1NC(=O)CN1CCN(c2ccccn2)CC1,n,n,x,n,n,x
O=C(CSCc1ccccc1)NCc1ccc2c(c1)OCO2,n,n,n,n[9.22 µM],u,20µM
CCOc1ccc(NC(=S)Nc2cccc3cnccc23)cc1,n[1.9 µM],n,n,n,32µM,n
CC1(C)Cc2c(sc3c2c(=N)n(Cc2ccco2)c(=O)n3CC(=O)Nc2ccccc2)CO1,n,n,u,n,u,n
Oc1cc2c(cc1O)[C@@H]1c3ccc(O)c(O)c3OC[C@]1(O)C2,n,n,x,x,n,11.2µM
Oc1ccc(-c2nc3ccccc3s2)c(O)c1,n[10 µM],n,x,n[9.22 µM],x,x
Cc1cc(C)cc(-c2cc3c(c(-c4c(O)c(-c5cc(C)cc(C)c5)cc5c4CCCC5)c2O)CCCC3)c1,u,n,x,x,n,n
CCN(CC)S(=O)(=O)c1cccc(C(=O)N2CC(O)CC2C(=O)O)c1 (configuration not stated),u,n,-107,n,n,n
CC(=O)N1CCc2cc(S(=O)(=O)CCC(=O)N3CCN(C(=O)c4ccco4)CC3)ccc21,n[10 µM],n,n,n,32µM,n
COc1cc(/C=N/NC(=O)c2cccc([N+](=O)[O-])c2)ccc1OCc1ccccc1,n,n,n,n,u,u
CS(=O)(=O)N(CC(=O)Nc1cc(Cl)ccc1Cl)c1ccccc1Cl,n,n,n,n[9.22 µM],n,n
O=c1oc2ccccc2c(N2CCCCC2)c1CN1CCCCC1,n[10 µM],n,n,u,14.1µM,n
Cc1ccc(SCc2[nH]nc3c2C2(CCSCC2)C(C#N)=C(N)O3)cc1,n,n,n,n,10µM,n
COc1cc(OC)c(OC)cc1NC(=O)CC1COc2ccccc2O1 (configuration not stated),n[10 µM],n,u,n,3.5µM,n
SMILES,HTT ATP protect,GoLoco inh red,PNC assembly inh,HttQ103 aggreg,ALDH1A1 block,HPGD inh
CCc1c(C)sc(NC(=O)c2cc(C)on2)c1C#N,n,n,n,n,u,n
COC(=O)c1sc(N2C(=O)C(O)=C(C(=O)c3ccc(C)o3)C2c2ccc(F)cc2)nc1C (configuration not stated),n[10 µM],n,n,n,u,8.9µM
O=c1cc(CO)oc(C(Nc2ccccn2)c2cccc(F)c2)c1O (configuration not stated),n[10 µM],n,n,n,31.6µM,n
COCCNC(=O)CSc1nc(-c2ccccc2)cs1,n,n,n,n,n,31.6µM
CC(C)Sc1nc2sc(-c3ccccc3)cc2c(=O)n1N,n,n,-106.0,n,n,n
COC(=O)Nc1ccc(Cc2ccncc2)cc1,n,n,x,n,n,x
O=C(c1ccco1)N1CCC2(CC1)CCN(c1ccc(-c3ccccc3)cc1)CC2,n,n,x,x,n,n
Cc1ccc(/C=C/c2nc3ccccc3c(=O)n2CCc2ccccc2)cc1,n[10 µM],n,-82.6,n,n,n
N#CC1=C(N)N(c2ccc(F)cc2)C2=C(C1c1ccc(O)cc1)S(=O)(=O)CC2 (configuration not stated),n,n,x,n,11µM,x
Cc1cc(C(=O)COC(=O)CN=C2NS(=O)(=O)c3ccccc32)c(C)n1CCc1ccc(Cl)cc1,n[10 µM],n,n,n,n,n
O=c1c(O)c(-c2ccc(O)c(O)c2)oc2ccccc12,n[1.9 µM],n,x,x,n,n
CCOc1ccc(NC2=C(Cl)C(=O)N(Cc3ccccc3)C2=O)cc1,n,x,n,n,n,x
CCc1cccc(CC)c1NC(=O)C1CN(S(=O)(=O)c2ccccc2)CCN1S(=O)(=O)c1ccccc1 (configuration not stated),n[10 µM],x,-111.0,u,n,x
CCN(CC)c1ccc(NC(=O)C2CC3CCC2C3)cc1 (configuration not stated),n,n,n,n[9.22 µM],12.6µM,17.8µM
Cc1ccc(/C=c2/sc3n(c2=O)CCCN=3)o1,n[10 µM],n,n,n,3.5µM,n
NC(=S)Nc1cc2ccccc2c2ccccc12,n,n,u,n,0.4µM,n
O=c1[nH]ncc(N2CCCCC2)c1Cl,x,n,n,n,n,n
CCc1ccc(/C=C/C(=O)c2ccc(N3CCOCC3)cc2)cc1,n[10 µM],n,n,n,n,n
Cn1cnnc1SCC(=O)N1N=C2/C(=C/c3ccco3)CCCC2C1c1ccco1 (configuration not stated),n,n,u,n,15.8µM,u
COc1ccc(NC(=O)C(NC(=O)c2ccc(=O)[nH]c2)c2ccc(OC)cc2)cc1 (configuration not stated),n[10 µM],n,-109.2,n,n,n
C/C(CCCO)=N/Nc1ccc([N+](=O)[O-])cc1[N+](=O)[O-],n,n,x,u,n,x
Cc1ccc(NC(=O)/C(Cl)=C\c2ccccc2)cc1,n,n,n,n,3.98µM,n
CCOc1ccc(CN(CCC#N)C(=S)NC(=O)c2ccccc2)cc1,n[10 µM],n,n,n,u,n
O=C(/C=C/c1ccccc1)n1cnnc1SC/C=C/c1ccccc1,n[10 µM],n,n,u,n,14.1µM
COc1ccc(-n2ncc(C(=O)N3CCN(c4ccc(F)cc4)CC3)c2C)cc1,n[10 µM],n,x,n[9.22 µM],x,x

# Compound activity (PubChem BioAssay)
